Measured values published in PubChem BioAssay AID1063 (University of Pittsburgh Molecular Library Screening Center, 2008).
Screen size: about 200,000 compounds; about 18,000 (9%) were called active. Only a selection was taken, and actives are over-represented in it overall. Values without a mark were called inactive. Rule as the data show it: active = inhibition above about 50%; inactive = the rest.

Assay: antileishmanial activity against promastigotes – primary screen (AID 1063);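 also: promastigotes grown with compound for 44 hours at 28 °C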
Settings: Leishmania major promastigotes, resazurin fluorescence viability; at 10 µM; active compounds read high
`COc1ccc(S(=O)(=O)N2CCN(C(=O)c3cc(C)oc3C)CC2)cc1` showed an inhibition of 8.89%. Work on `O=C(CN1C(=O)/C(=C\c2ccccc2F)SC1=S)Nc1nc2ccccc2s1` yielded an inhibition of -3.34%. In the case of `Cc1cc(C)n(-c2nc(SCC(=O)N3CCCC3)c3c4c(sc3n2)CCCC4)n1`, the inhibition is reported as 63.1% (active). Work on `COc1cc(NS(=O)(=O)c2ccc(NC(=O)CN3C(=O)c4ccccc4C3=O)cc2)ncn1` yielded an inhibition of 4.83%. Molecule `COc1ccc(C(CC(=O)O)NC(=O)Cc2ccccc2)cc1` (stereo not drawn) has an inhibition of -6.94%. Molecule `CC(=O)Nc1cccc(C(=O)Nc2nc(C)cs2)c1` has an inhibition of 11.8%. For `O=C(CC1CCCCC1)NCc1ccco1`, the inhibition was -0.08%. `Cc1cc(C(=O)N/N=C/c2ccccc2[N+](=O)[O-])c(C)o1` showed an inhibition of -4.59%. For `CC(NC(=S)NC1CCCCC1)C(c1ccccc1)N1CCOCC1` (stereo not drawn), the inhibition was 1.15%. For `O=C(Nc1cccnc1)c1ccc(Cl)c([N+](=O)[O-])c1`, the inhibition was 1.22%. For `CCn1c(CNS(=O)(=O)c2ccc(Cl)cc2)n[nH]c1=S`, the inhibition was -0.27%. Work on `CCCN(CCC)c1ccc(C(O)c2nnc(-c3ccccc3)o2)cc1` (stereo not drawn) yielded an inhibition of 13.2%. `O=C(O)/C=C/c1cn(Cc2ccccc2)nc1-c1cccs1` gave an inhibition of -1.31%. Work on `COc1cc(OC)c(/C=N/NC(=O)c2ccc([N+](=O)[O-])cc2)cc1Br` yielded an inhibition of -7.92%. With `Cc1nnc(SC(C(=O)Nc2cc(Cl)cc(Cl)c2)c2ccccc2)[nH]c1=O` (stereo not drawn) the inhibition was -10.6%. For `Clc1ccc(-c2nc3ccccn3c2CN2CCSCC2)cc1`, the inhibition was 77.4% (active). Molecule `O=C(CN1CCN(S(=O)(=O)c2ccc(F)cc2)CC1)Nc1ccccc1F` has an inhibition of 1.33%. Molecule `Cc1ccc(NC(=S)NC(=O)c2ccc(-c3ccccc3)cc2)c(C)c1` has an inhibition of -4.31%. With `Cc1nn(CC2CC2)c(=O)n1N(C)c1ncc(C(F)(F)F)cc1Cl` the inhibition was 74.1% (active). Molecule `Cc1cc(C)c(NC(=O)CS(=O)CC(=O)Nc2cccnc2)c(C)c1` (stereo not drawn) has an inhibition of -5.42%. In the case of `COc1ccc(C(=O)OCC(=O)NCC2CCCO2)cc1[N+](=O)[O-]` (stereo not drawn), the inhibition is reported as -1.01%. In the case of `CN(C)Cc1ccccc1C1(O)c2ccccc2CSc2ccccc21` (stereo not drawn), the inhibition is reported as 77.4% (active). In the case of `CC(C)(CNC(=O)c1ccc(Cl)c(S(=O)(=O)N2CCc3ccccc3C2)c1)N1CCOCC1`, the inhibition is reported as 50.3% (active). For `COc1ccc(NC(=O)Nc2ccc3nc(C)c(C)nc3c2)cc1`, the inhibition was 6.7%. `O=C(NCCCCCCNC(=O)NCc1ccco1)NCc1ccco1` gave an inhibition of -3.59%. Molecule `CSc1nc2ccc(NC(=O)c3c(F)cccc3F)cc2s1` has an inhibition of 15.7%. For `N=c1n(Cc2ccc(Cl)cc2)c2ccccc2n1CC(O)c1ccco1` (stereo not drawn), the inhibition was 85.3% (active). In the case of `c1ccc(-c2nc(NCc3ccco3)c3ccccc3n2)cc1`, the inhibition is reported as 66.3% (active). In the case of `CCOC(=O)NNC(=O)c1ccc(Cl)cc1`, the inhibition is reported as -5.24%. In the case of `CCOC(=O)N1CCN(S(=O)(=O)c2cc(Br)cc3c2N(C(=O)C2CC2)CC3)CC1`, the inhibition is reported as -13.7%. Molecule `Cc1ccnc(NC(=O)CCC(=O)N(CC(=O)NCCc2ccccc2)Cc2cccs2)c1` has an inhibition of -4.68%. In the case of `CC(=O)NCC(=O)N1CCCC(C(=O)c2ccc3c4c(cccc24)CC3)C1` (stereo not drawn), the inhibition is reported as 1.15%. With `O=C(NC1CCc2ccccc21)C12CN(Cc3ccccc3)CC1C(c1cccc([N+](=O)[O-])c1)=NO2` (stereo not drawn) the inhibition was 58.3% (active). With `COc1ccc2ccccc2c1CNCc1ccccn1` the inhibition was 52.1% (active). In the case of `O=C(NCCc1ccccc1)c1ccc(OCCOc2ccccc2)cc1`, the inhibition is reported as -1.38%. With `CC(C)CCN1CCN(Cc2cn[nH]c2C2CCCCC2)CC1CCO` (stereo not drawn) the inhibition was 24.3%. In the case of `Cc1c(Cl)c([N+](=O)[O-])nn1Cc1ccc(C(=O)N/N=C\c2cc(Cl)ccc2O)o1`, the inhibition is reported as 100% (active). With `CN(CCOc1ccccc1)Cc1nc2cc(Cl)ccc2c(=O)[nH]1` the inhibition was 7.34%. With `CC(=O)NCCC(=O)Nc1cc(S(=O)(=O)N2CCOCC2)ccc1N1CCOCC1` the inhibition was 0.47%. In the case of `CCOC(=O)N1CCN(C(=O)C2CCN(S(C)(=O)=O)CC2)CC1`, the inhibition is reported as -5.19%. `COc1ccc(Nc2cc(C)nc(-n3nc(C)cc3C)n2)cc1` showed an inhibition of 28.9%. Work on `COc1cc(C(=S)N2CCOCC2)ccc1O` yielded an inhibition of -5.63%. `O=C(NNC(=O)c1ccccc1[N+](=O)[O-])Nc1ccccc1C(F)(F)F` gave an inhibition of 0.59%. In the case of `O=C(NNS(=O)(=O)c1ccc(Cl)cc1)C1CCN(Cc2ccccc2)CC1`, the inhibition is reported as 95.9% (active). In the case of `OCCC1CN(Cc2cccc(O)c2)CCN1CCc1ccccc1` (stereo not drawn), the inhibition is reported as -0.63%. Work on `CN(C)S(=O)(=O)c1ccc(NC(=O)N2CCOCC2)cc1` yielded an inhibition of -2.72%. With `Cc1ccc(C(=O)O)cc1N1C(=O)CCCC1=O` the inhibition was -2.53%. `CCc1ccc(OCC(=O)OCC(=O)c2c(N)n(C)c(=O)n(C)c2=O)cc1` showed an inhibition of -8.87%. Work on `COCC(=O)N=Nc1c(O)[nH]c2ccccc12` yielded an inhibition of -1.1%. Molecule `CCOC(=O)Cn1nnnc1C` has an inhibition of -3.4%. For `Cc1cc(NC(=O)CSc2nc3c(cc2C#N)CCCCC3)no1`, the inhibition was 2.09%. For `CCN(CC)CCNC(=O)c1ccc(NS(=O)(=O)c2ccc3c(c2)OCCO3)cc1`, the inhibition was -8.8%. In the case of `N#Cc1ccc(-c2nc3cc(C#N)c(C#N)cc3nc2-c2ccccc2)cc1C#N`, the inhibition is reported as 59% (active). In the case of `COc1ccccc1CCNC(=O)CSc1nnc2ccc(-c3cccnc3)nn12`, the inhibition is reported as 1.51%. With `Cc1ccc(CN2CCN(/N=C/c3cccnc3)CC2)c(C)c1` the inhibition was 13.4%. Work on `CCC(=O)N(Cc1cc2ccccc2[nH]c1=O)c1ccc(OC)cc1` yielded an inhibition of 11.3%. Molecule `CCOC(=O)c1ccc(NC(=S)N2CCCC2)cc1` has an inhibition of 1.46%. Molecule `O=C(N/N=C\c1ccc(Br)cc1)c1ccc(Cn2cccn2)o1` has an inhibition of 1.72%. Molecule `Cc1cc(C)nc(/N=C2\NC(=O)CC(C(=O)O)N2c2ccc(Cl)cc2Cl)n1` (stereo not drawn) has an inhibition of -2.66%. `CSCC(=O)N1CCCC(C(=O)c2cc(F)ccc2F)C1` (stereo not drawn) showed an inhibition of -4.01%. `O=C(CN1C(=O)C2C3C=CC(C3)C2C1=O)NCCc1ccccc1Cl` (stereo not drawn) gave an inhibition of 0.65%. With `S=C(Nc1cccc(Cl)c1)Nc1ccc2cn[nH]c2c1` the inhibition was 10.9%. `COc1ccc(NC(=S)NCCNC(C)=O)cc1` showed an inhibition of -3.38%. `COc1cccc(CNC(=O)Cc2csc(Nc3nc(=S)[nH]c4ccccc34)n2)c1` gave an inhibition of 2.33%. In the case of `CCC(C)(C)n1nnnc1C(c1cccs1)N1CCN(c2nc3ccccc3s2)CC1` (stereo not drawn), the inhibition is reported as 81.4% (active). For `N#Cc1c(-c2ccc(Cl)cc2)c2c([nH]c1=S)CCCC2`, the inhibition was -2.73%. Molecule `Cc1cccc(NC(=O)CN2C(=O)c3ccccc3C2=O)c1C` has an inhibition of -7.46%. `CN(C)c1ccc(C2Nc3ccccc3C(=O)N2NS(=O)(=O)c2ccccc2)cc1` (stereo not drawn) showed an inhibition of 3.72%. In the case of `COc1ccc(C(=O)NNC(=O)c2cc(C)[nH]n2)cc1`, the inhibition is reported as -2.25%. In the case of `CCC(=O)Nc1ccc(Nc2nc(Cl)nc(Nc3ccc(NC(=O)CC)cc3)n2)cc1`, the inhibition is reported as -6.56%. `COc1ccc(CCc2nnc(CCC(=O)NCc3cnn(-c4ccccc4C)c3)o2)cc1` showed an inhibition of 6.37%. For `Oc1cccc(C2c3[nH]c4ccccc4c3CCN2Cc2cnn(-c3ccccc3)c2)c1` (stereo not drawn), the inhibition was -0.63%. With `CCCCC(CC)CNC(=O)C(=O)C1C(=O)Nc2ccccc21` (stereo not drawn) the inhibition was -2.85%. In the case of `Cc1cc(C)c2nc(SCCC#N)nc(C)c2c1`, the inhibition is reported as 5.11%. For `CC(=O)Nc1cc(C(=O)O)ccc1S(=O)(=O)c1ccc(Cl)cc1`, the inhibition was -5.9%. In the case of `CS(=O)(=O)N(CC(=O)N/N=C/c1ccccn1)c1ccc(Oc2ccccc2)cc1`, the inhibition is reported as 32.9%. For `CC(C)(C)n1nc2c(c1NC(=O)c1cc3ccccc3o1)CSC2`, the inhibition was 1.01%. `Cc1cccc(-n2cnc(C(=O)Nc3cccnc3)c2)n1` gave an inhibition of 10.3%. For `Cc1cc(C(=O)COc2ccccc2[N+](=O)[O-])c(C)n1-c1cccc(S(=O)(=O)N2CCOCC2)c1`, the inhibition was 98.9% (active). In the case of `COc1ccc2[nH]c(C)c(CCN(Cc3cccs3)C(=S)Nc3ccccc3OC)c2c1`, the inhibition is reported as 66.1% (active). In the case of `COCCCNC(=S)N(Cc1ccccc1)Cc1ccc(F)cc1`, the inhibition is reported as 9.14%. In the case of `c1ccc(Cc2cc[n+](Cc3ccccc3)cc2)cc1`, the inhibition is reported as 52% (active). With `COc1ccc(C(=O)Nc2nc(-c3ccc(S(=O)(=O)N4CCOCC4)cc3)cs2)cc1` the inhibition was 80.4% (active). With `CC(=O)/C(=N\Nc1ccc(Cl)cc1Cl)Sc1cccc2cccnc12` the inhibition was 96.8% (active). `c1ccc2c(c1)OCC(c1nn3cnnc3s1)O2` (stereo not drawn) gave an inhibition of -7.7%. `COc1cc(/C=N/n2c(C)n[nH]c2=S)ccc1OCc1ccccc1` showed an inhibition of 36.4%. In the case of `Cc1cc(/C=N/NC(N)=O)c(C)n1C1CCCCC1`, the inhibition is reported as 2.71%. In the case of `CCOC(=O)C1CCCN(C(=O)c2sc3nc(C)nc(N4CCOCC4)c3c2C)C1` (stereo not drawn), the inhibition is reported as -2.76%. For `CN(Cc1ccccc1)Cc1ccccc1F`, the inhibition was -3.21%. `COc1ccc(N2C(=O)C(CC(=O)Nc3ccccc3)N(Cc3ccc(OC)c(OC)c3)C2=O)cc1` (stereo not drawn) showed an inhibition of -5.05%. For `COc1ccc(CNC(=O)CN2CCC(n3nnc4cc(F)ccc43)CC2)cc1`, the inhibition was 2.66%. `C=C(C)c1cccc(C(C)(C)NC(=O)NCCN(CC)CC)c1` showed an inhibition of 4.54%. Molecule `CC(C)C(NC(=O)C1CCC(C(C)(C)C)CC1)C(=O)NCCCN1CCCCC1` (stereo not drawn) has an inhibition of 4.42%. For `CCOC(=O)/C(=C\c1ccc([N+](=O)[O-])cc1)C(=O)c1cc(C(C)=O)c(Nc2ccccc2)s1`, the inhibition was 101% (active). `COc1ccc(-c2csc(NC(=O)CCCc3cccs3)n2)cc1` gave an inhibition of 10.5%. With `CC(C)C(c1nnnn1C1CCCC1)N1CCN(c2ccccc2F)CC1` (stereo not drawn) the inhibition was 33%. Molecule `COC(=O)c1ccc(NC(=O)c2ccco2)cc1` has an inhibition of -5.73%. In the case of `O=c1oc(-c2ccco2)nc2sc3c(c12)CCCCC3`, the inhibition is reported as -6.27%.
